From PubChem BioAssay AID1159580 (chemical genetic matrix, 2015)
The whole screen tested about 5,500 compounds, of which about 2,000 (36%) were called active. Another 18% or so got no clear call; they are omitted. Rule as the data show it: active = normalized growth mostly below about 0.91 (no sharp cut-off); inconclusive = no clear call, values can overlap the other calls; inactive = mostly above about 0.92. The list shows a part of the results.

Assay: chemical genetic growth profiling, strain panel (AID 1159580);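 also: tested at 20 µM; growth read once vehicle control cultures reached saturation at 30 °C; 1 = growth at the plate median or of vehicle wells; lower values mean less growth of the strain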
Settings: growth OD

Measured: normalized growth

CC(C)(C)NCC(O)COc1cccc2c1C[C@H](O)[C@H](O)C2 (stereo not given in full)
inactive: S. cerevisiae deletion strains, locus YJR075W, strain HOC1, hits give low values 1 | S. cerevisiae deletion strains, locus YKL009W, strain mrt4, hits give low values 0.972 | S. cerevisiae deletion strains, locus YKL068W, hits give low values 0.986 | S. cerevisiae deletion strains, locus YKL085W, strain MDH1 (second series), hits give low values 0.99 | S. cerevisiae deletion strains, locus YKL085W, strain MDH1, hits give low values 0.99 | S. cerevisiae deletion strains, locus YKL160W, strain elf1, hits give low values 1.01 | S. cerevisiae deletion strains, locus YKL190W, strain CNB1, hits give low values 0.993 | S. cerevisiae deletion strains, locus YKR001C, strain vps1, hits give low values 1 | S. cerevisiae deletion strains, locus YKR026C, strain gcn3, hits give low values 1.01 | S. cerevisiae deletion strains, locus YKR091W, strain srl3, hits give low values 0.993 | S. cerevisiae deletion strains, locus YLL001W, strain dnm1, hits give low values 1.01 | S. cerevisiae deletion strains, locus YLL026W, hits give low values 1.01 | S. cerevisiae deletion strains, locus YLL041C, strain sdh2, hits give low values 1 | S. cerevisiae deletion strains, locus YLR027C, strain aat2, hits give low values 1 | S. cerevisiae deletion strains, locus YLR039C, strain RIC1, hits give low values 0.973 | S. cerevisiae deletion strains, locus YLR058C, strain SHM2, hits give low values 0.997 | S. cerevisiae deletion strains, locus YLR102C, strain apc9, hits give low values 0.992 | S. cerevisiae deletion strains, locus YLR113W, strain HOG1, hits give low values 1.05 | S. cerevisiae deletion strains, locus YLR221C, strain rsa3, hits give low values 1 | S. cerevisiae deletion strains, locus YLR258W, strain gsy2, hits give low values 0.998 | S. cerevisiae deletion strains, locus YLR262C, strain YPT6 (second series), hits give low values 1.01 | S. cerevisiae deletion strains, locus YLR262C, strain YPT6, hits give low values 0.928 | S. cerevisiae deletion strains, locus YLR268W, strain sec22, hits give low values 0.994 | S. cerevisiae deletion strains, locus YLR320W, strain mms22, hits give low values 1.02 | S. cerevisiae deletion strains, locus YLR330W, strain CHS5, hits give low values 0.986 | S. cerevisiae deletion strains, locus YLR342W, strain FKS1 (second series), hits give low values 0.993 | S. cerevisiae deletion strains, locus YLR342W, strain FKS1, hits give low values 1.01 | S. cerevisiae deletion strains, locus YLR357W, strain rsc2, hits give low values 1.01 | S. cerevisiae deletion strains, locus YLR370C, strain arc18, hits give low values 1.02 | S. cerevisiae deletion strains, locus YLR371W, strain rom2, hits give low values 0.994 | S. cerevisiae deletion strains, locus YLR384C, strain iki3, hits give low values 1.02 | S. cerevisiae deletion strains, locus YLR418C, strain cdc73, hits give low values 0.946 | S. cerevisiae deletion strains, locus YML016C, strain PPZ1, hits give low values 1 | S. cerevisiae deletion strains, locus YML032C, strain rad52, hits give low values 0.999 | S. cerevisiae deletion strains, locus YML120C, strain ndi1, hits give low values 1.01 | S. cerevisiae deletion strains, locus YML124C, strain tub3, hits give low values 0.995 | S. cerevisiae deletion strains, locus YMR058W, strain fet3, hits give low values 1.01 | S. cerevisiae deletion strains, locus YMR078C, strain ctf18, hits give low values 0.982 | S. cerevisiae deletion strains, locus YMR125W, strain sto1, hits give low values 1.01 | S. cerevisiae deletion strains, locus YMR129W, hits give low values 1.01 | S. cerevisiae deletion strains, locus YMR205C, strain PFK2, hits give low values 1.02 | S. cerevisiae deletion strains, locus YMR223W, strain ubp8, hits give low values 0.964 | S. cerevisiae deletion strains, locus YMR231W, strain pep5, hits give low values 0.998 | S. cerevisiae deletion strains, locus YMR263W, strain SAP30, hits give low values 1.02 | S. cerevisiae deletion strains, locus YMR307W, strain GAS1, hits give low values 0.959 | S. cerevisiae deletion strains, locus YNL067W, strain RPL9B, hits give low values 1.02 | S. cerevisiae deletion strains, locus YNL071W, strain lat1, hits give low values 0.999 | S. cerevisiae deletion strains, locus YNL128W, strain TEP1, hits give low values 0.988 | S. cerevisiae deletion strains, locus YNL183C, strain NPR1, hits give low values 1 | S. cerevisiae deletion strains, locus YNL209W, strain ssb2, hits give low values 0.994 | S. cerevisiae deletion strains, locus YNL233W, strain BNI4, hits give low values 1.04 | S. cerevisiae deletion strains, locus YNL248C, strain rpa49, hits give low values 1.01 | S. cerevisiae deletion strains, locus YNL250W, strain rad50, hits give low values 0.972 | S. cerevisiae deletion strains, locus YNL271C, strain bni1, hits give low values 0.988 | S. cerevisiae deletion strains, locus YNL298W, strain CLA4, hits give low values 0.983 | S. cerevisiae deletion strains, locus YNL307C, strain MCK1, hits give low values 0.986 | S. cerevisiae deletion strains, locus YNL322C, strain KRE1 (second series), hits give low values 1.01 | S. cerevisiae deletion strains, locus YNL322C, strain KRE1, hits give low values 0.992 | S. cerevisiae deletion strains, locus YNR049C, strain mso1, hits give low values 1.01 | S. cerevisiae deletion strains, locus YNR052C, strain pop2, hits give low values 0.989 | S. cerevisiae deletion strains, locus YOL006C, strain TOP1, hits give low values 1.05 | S. cerevisiae deletion strains, locus YOL012C, strain htz1 1.13 | S. cerevisiae deletion strains, locus YOL147C, strain pex11, hits give low values 0.992 | S. cerevisiae deletion strains, locus YOR001W, strain rrp6, hits give low values 1 | S. cerevisiae deletion strains, locus YOR061W, strain CKA2, hits give low values 1 | S. cerevisiae deletion strains, locus YOR069W, strain VPS5, hits give low values 0.999 | S. cerevisiae deletion strains, locus YOR070C, strain gyp1, hits give low values 1 | S. cerevisiae deletion strains, locus YOR080W, strain dia2, hits give low values 1.01 | S. cerevisiae deletion strains, locus YOR083W, strain WHI5, hits give low values 1 | S. cerevisiae deletion strains, locus YOR106W, strain vam3, hits give low values 1.02 | S. cerevisiae deletion strains, locus YOR136W, strain idh2, hits give low values 0.994 | S. cerevisiae deletion strains, locus YOR144C, strain elg1, hits give low values 0.999 | S. cerevisiae deletion strains, locus YOR184W, strain ser1, hits give low values 0.974 | S. cerevisiae deletion strains, locus YOR231W, strain MKK1, hits give low values 1.06 | S. cerevisiae deletion strains, locus YOR265W, strain rbl2, hits give low values 1.01 | S. cerevisiae deletion strains, locus YOR270C, strain vph1, hits give low values 1.01 | S. cerevisiae deletion strains, locus YOR290C, strain snf2, hits give low values 1.01 | S. cerevisiae deletion strains, locus YOR316C, strain cot1, hits give low values 0.985 | S. cerevisiae deletion strains, locus YPL051W, strain arl3, hits give low values 1 | S. cerevisiae deletion strains, locus YPL078C, strain atp4, hits give low values 1 | S. cerevisiae deletion strains, locus YPL106C, strain sse1, hits give low values 1.01 | S. cerevisiae deletion strains, locus YPL240C, strain hsp82, hits give low values 0.997 | S. cerevisiae deletion strains, locus YPL241C, strain CIN2, hits give low values 0.987 | S. cerevisiae deletion strains, locus YPL256C, strain CLN2, hits give low values 1.02 | S. cerevisiae deletion strains, locus YPR119W, strain clb2, hits give low values 0.996 | S. cerevisiae deletion strains, locus YPR141C, strain kar3, hits give low values 0.994 | S. cerevisiae deletion strains, locus YPR163C, strain tif3, hits give low values 0.991 | S. cerevisiae deletion strains, locus YPR167C, strain met16, hits give low values 0.987 | S. cerevisiae deletion strains, strain wtn01, hits give low values 0.983 | S. cerevisiae strains, strain wild type, hits give low values 0.998
